The text below walks through data of PubChem BioAssay (NCI).

The panel holds about 83,000 compounds, 20% with a hit somewhere; the sample as a whole holds those more often.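 Treatment: one concentration, 48 hours, 96-well format. Scoring: percent growth, with anything below 10 considered active.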 Values without a mark were called inactive. Activity calls are given as the source filed them.

What all share (assay): NCI-60 one-dose screen, 48 h (100 = growth as untreated, 0 = no growth, -100 = all killed)
In one assay the test system is NCI-H23 lung. To be noted: 10 µM unless noted.
The subject of another assay is NCI-H226 lung. To be noted: 10 µM unless noted.
In a further assay the test system is NCI-H322M lung. The conditions noted are these: 10 µM unless noted.
The test system of a further assay is HOP-62 NSCLC. The conditions noted are these: 10 µM unless noted.
In another assay the test system is NCI-H460 lung. The conditions noted are these: 10 µM unless noted.
A further assay concerns HOP-92 NSCLC. The conditions noted are these: 10 µM.
For another assay, the system named is A549/ATCC NSCLC. The conditions noted are these: 10 µM unless noted.
Another assay has as its system 786-0 renal. The conditions noted are these: 10 µM unless noted.
In another assay the test system is COLO 205 colon. To be noted: 10 µM unless noted.
Another assay has as its system DU-145 prostate. To be noted: 10 µM unless noted.
A further assay relates to K-562 leukemia. The conditions noted are these: 10 µM unless noted.
The next assay deals with MALME-3M melanoma. The conditions noted are these: 10 µM unless noted.
The next assay concerns MDA-MB-231 breast. To be noted: 10 µM unless noted.
For another assay, the system named is RXF 393 renal. To be noted: 10 µM unless noted.
The next assay deals with SF-268 CNS. The conditions noted are these: 10 µM unless noted.
A further assay deals with SF-295 CNS. The conditions noted are these: 10 µM unless noted.
The next assay deals with SF-539 CNS. The conditions noted are these: 10 µM unless noted.
The next assay relates to UACC-257 melanoma. To be noted: 10 µM unless noted.
In another assay the test system is M14 melanoma. To be noted: 10 µM unless noted.

With `CC1(C)[C@@H](O)CC[C@]2(C)[C@H]3CC[C@@H]4[C@H]5[C@H](C(=O)/C=C\c6ccc([N+](=O)[O-])cc6)CC[C@]5(O)CC[C@@]4(C)[C@]3(C)CC[C@@H]12`, the growth with NCI-H23 lung was 50.2%; in the assay with NCI-H226 lung, -2.45% (active); with NCI-H322M lung it was 90.8%; in the assay with HOP-62 NSCLC it was 86.9%; in the assay with NCI-H460 lung it was 51.8%; in the assay with HOP-92 NSCLC, 82.7%. In addition, the growth in the assay on A549/ATCC NSCLC is 61.8%; in the assay on 786-0 renal it was 56.8%; in the assay with COLO 205 colon, 106%; in the assay on DU-145 prostate it was 58%; with K-562 leukemia it was 27.3%; in the assay with MALME-3M melanoma, 66.6%. Moreover, the growth in the assay with MDA-MB-231 breast is 46.2%; in the assay on RXF 393 renal, -7.82% (active); with SF-268 CNS, 63.9%; in the assay on SF-295 CNS, 79.5%; in the assay with SF-539 CNS, 51.8%; with UACC-257 melanoma it was 70.3%. Besides, the growth with M14 melanoma was 42.6%.

Take `COc1ccc(S(=O)(=O)NCCCNc2nccc(-c3cn(C(C)(C)C)nc3-c3ccc(Cl)c(OC)c3)n2)cc1`: the growth is 87.7% in the assay with NCI-H23 lung; 73.6% in the assay on NCI-H226 lung; 82.5% in the assay on NCI-H322M lung; 63.3% with HOP-62 NSCLC; 84.9% in the assay with NCI-H460 lung; 69.4% with HOP-92 NSCLC. Besides, the growth is 64.4% with A549/ATCC NSCLC; 79.7% in the assay with 786-0 renal; 105% with COLO 205 colon; 72.3% in the assay on DU-145 prostate; 59.7% in the assay on K-562 leukemia; 92.7% in the assay on MALME-3M melanoma. Also, the growth in the assay with MDA-MB-231 breast is 43.8%; in the assay with RXF 393 renal it was -0.734% (active); in the assay on SF-268 CNS, 57.9%; with SF-295 CNS, 91.2%; in the assay with SF-539 CNS it was 89.8%; in the assay with UACC-257 melanoma, 104%.

As to `CC1(C)[C@@H](O)CC[C@]2(C)[C@H]3CC[C@@H]4[C@H]5[C@H](C(=O)/C=C\c6ccncc6)CC[C@]5(O)CC[C@@]4(C)[C@]3(C)CC[C@@H]12`, the growth in the assay with NCI-H23 lung was 49.2%; in the assay on NCI-H226 lung it was 27.8%; in the assay on NCI-H322M lung it was 93.4%; with HOP-62 NSCLC, 89.9%; in the assay with NCI-H460 lung, 62.9%; in the assay with HOP-92 NSCLC, 91.9%. For the same molecule, the growth in the assay with A549/ATCC NSCLC was 71.5%; with 786-0 renal, 35.3%; in the assay with COLO 205 colon it was 91%; in the assay with DU-145 prostate it was 38%; with K-562 leukemia, 9.43% (active); in the assay with MALME-3M melanoma, 94.3%. Moreover, the growth in the assay with MDA-MB-231 breast was -8.43% (active); in the assay on RXF 393 renal it was -13.7% (active); in the assay on SF-268 CNS it was 50.2%; with SF-295 CNS it was 93.3%; in the assay with SF-539 CNS, 37.9%; in the assay on UACC-257 melanoma, 72.8%. Besides, in the assay with M14 melanoma, the growth was 67.4%.

For `Cc1c(F)cc(C(N)=O)cc1NCC(=O)Nc1ccc([N+](=O)[O-])cc1`, the growth in the assay on NCI-H23 lung was 89.2%; in the assay on NCI-H226 lung, 82.2%; with NCI-H322M lung it was 99.4%; with HOP-62 NSCLC, 70.6%; in the assay with NCI-H460 lung it was 99%; with HOP-92 NSCLC, 75.8%. The growth with A549/ATCC NSCLC was 87.7%; in the assay on 786-0 renal, 87.5%; in the assay with COLO 205 colon, 105%; in the assay on DU-145 prostate, 86.7%; in the assay on K-562 leukemia it was 101%; in the assay with MALME-3M melanoma, 109%. Moreover, the growth in the assay on MDA-MB-231 breast was 89.8%; with RXF 393 renal, 45.5%; in the assay on SF-268 CNS it was 81.2%; in the assay with SF-295 CNS it was 93.6%; with SF-539 CNS, 95.1%; with UACC-257 melanoma it was 102%. Moreover, the growth in the assay on M14 melanoma was 99.1%.

For the molecule `NS(=O)(=O)c1ccc(Nc2nc(N/N=C/c3ccc(Cl)cc3)nc(Nc3ccccc3)n2)cc1`, the growth in the assay on NCI-H23 lung was 87.1%; with NCI-H226 lung, 81.4%; in the assay with NCI-H322M lung, 93.1%; with HOP-62 NSCLC it was 83.1%; with NCI-H460 lung it was 72.2%; with HOP-92 NSCLC, 91%. The growth in the assay with A549/ATCC NSCLC was 62.6%; in the assay on 786-0 renal, 40.3%; in the assay with COLO 205 colon, 73.8%; in the assay with DU-145 prostate, 72.7%; with K-562 leukemia it was 59.9%; in the assay with MALME-3M melanoma, 88.3%. Moreover, the growth in the assay on MDA-MB-231 breast was 86.7%; in the assay on RXF 393 renal, -11.5% (active); in the assay with SF-268 CNS, 73.7%; in the assay with SF-295 CNS, 58.6%; in the assay with SF-539 CNS it was 53.8%; with UACC-257 melanoma it was 89.5%.

Take `CC1(C)CC[C@]2(C(=O)O)CC[C@]3(C)C(=CC[C@@H]4[C@@]5(C)CC/C(=N\OCCC#N)C(C)(C)[C@@H]5CC[C@]43C)[C@@H]2C1`: the growth was 98% with NCI-H23 lung; 98% in the assay on NCI-H226 lung; 111% with NCI-H322M lung; 79.2% in the assay with HOP-62 NSCLC; 93.7% in the assay on NCI-H460 lung; 123% in the assay with HOP-92 NSCLC. The growth in the assay with A549/ATCC NSCLC is 93.7%; in the assay with 786-0 renal, 80.8%; with COLO 205 colon, 111%; in the assay on DU-145 prostate, 91.8%; in the assay on K-562 leukemia it was 109%; with MALME-3M melanoma, 117%. The growth is 93% in the assay on MDA-MB-231 breast; 66.6% with RXF 393 renal; 84.6% with SF-268 CNS; 102% in the assay with SF-295 CNS; 99.2% with SF-539 CNS; 108% with UACC-257 melanoma. Also, the growth in the assay on M14 melanoma is 98.2%.

As for `Cc1cc(S(=O)(=O)N(C)C)cc(NCC(=O)NC(=O)NCC(C)C)c1C`, the growth in the assay on NCI-H23 lung is 94.5%; in the assay on NCI-H226 lung it was 90.7%; in the assay on NCI-H322M lung it was 100%; with HOP-62 NSCLC, 78.6%; in the assay on NCI-H460 lung, 109%; in the assay on HOP-92 NSCLC it was 84.5%. Further, the growth in the assay on A549/ATCC NSCLC was 88%; in the assay on 786-0 renal, 91.1%; in the assay on COLO 205 colon, 109%; in the assay on DU-145 prostate, 85.1%; in the assay with K-562 leukemia it was 97.1%; with MALME-3M melanoma, 106%. Moreover, the growth in the assay with MDA-MB-231 breast was 85.6%; with RXF 393 renal it was 64.8%; in the assay with SF-268 CNS, 81.5%; with SF-295 CNS, 100%; in the assay on SF-539 CNS, 97.1%; in the assay on UACC-257 melanoma, 103%.

Turning to `C=C(C)[C@@H]1CC[C@]2(COCCCNCCC#N)CC[C@]3(C)[C@H](CC[C@@H]4[C@@]5(C)CC[C@H](OCCCNCCC#N)C(C)(C)[C@@H]5CC[C@]43C)[C@@H]12`, the growth with NCI-H23 lung is 33.4%; in the assay on NCI-H226 lung, 48.8%; with NCI-H322M lung it was 105%; in the assay on HOP-62 NSCLC it was 75.6%; in the assay on NCI-H460 lung it was 41.8%; in the assay on HOP-92 NSCLC it was 49.7%. In addition, the growth with A549/ATCC NSCLC is 59.2%; in the assay on 786-0 renal, 59.8%; in the assay with COLO 205 colon it was 61.8%; with DU-145 prostate it was 65%; with K-562 leukemia, 3.78% (active); in the assay on MALME-3M melanoma, 72.4%. For the same molecule, the growth with MDA-MB-231 breast was 54.8%; in the assay with RXF 393 renal, -9.12% (active); in the assay on SF-268 CNS, 55.6%; in the assay on SF-295 CNS, 55.9%; in the assay with SF-539 CNS, 67.5%; in the assay on UACC-257 melanoma, 61.5%. Besides, in the assay on M14 melanoma, the growth is 75.3%.
